Results taken from paper PMC4336329 (PLoS ONE, 2015).
The whole screen tested about 310,000 compounds, of which about 2,200 (0.71%) showed an effect of 50% or more. The effect is printed as a negative number. The sample holds strong results, similar compounds and a random draw of the others, so the mix is not that of the screen.

What follows are compounds tested against human ether-à-go-go-related gene (hERG) potassium channel (human, UniProt Q12809) (assay: primary screen, population patch clamp on CHO cells stably expressing hERG; higher = less effect of the substance).
human ether-à-go-go-related gene (hERG) potassium channel, sequence (Q12809 whole entry, looked up): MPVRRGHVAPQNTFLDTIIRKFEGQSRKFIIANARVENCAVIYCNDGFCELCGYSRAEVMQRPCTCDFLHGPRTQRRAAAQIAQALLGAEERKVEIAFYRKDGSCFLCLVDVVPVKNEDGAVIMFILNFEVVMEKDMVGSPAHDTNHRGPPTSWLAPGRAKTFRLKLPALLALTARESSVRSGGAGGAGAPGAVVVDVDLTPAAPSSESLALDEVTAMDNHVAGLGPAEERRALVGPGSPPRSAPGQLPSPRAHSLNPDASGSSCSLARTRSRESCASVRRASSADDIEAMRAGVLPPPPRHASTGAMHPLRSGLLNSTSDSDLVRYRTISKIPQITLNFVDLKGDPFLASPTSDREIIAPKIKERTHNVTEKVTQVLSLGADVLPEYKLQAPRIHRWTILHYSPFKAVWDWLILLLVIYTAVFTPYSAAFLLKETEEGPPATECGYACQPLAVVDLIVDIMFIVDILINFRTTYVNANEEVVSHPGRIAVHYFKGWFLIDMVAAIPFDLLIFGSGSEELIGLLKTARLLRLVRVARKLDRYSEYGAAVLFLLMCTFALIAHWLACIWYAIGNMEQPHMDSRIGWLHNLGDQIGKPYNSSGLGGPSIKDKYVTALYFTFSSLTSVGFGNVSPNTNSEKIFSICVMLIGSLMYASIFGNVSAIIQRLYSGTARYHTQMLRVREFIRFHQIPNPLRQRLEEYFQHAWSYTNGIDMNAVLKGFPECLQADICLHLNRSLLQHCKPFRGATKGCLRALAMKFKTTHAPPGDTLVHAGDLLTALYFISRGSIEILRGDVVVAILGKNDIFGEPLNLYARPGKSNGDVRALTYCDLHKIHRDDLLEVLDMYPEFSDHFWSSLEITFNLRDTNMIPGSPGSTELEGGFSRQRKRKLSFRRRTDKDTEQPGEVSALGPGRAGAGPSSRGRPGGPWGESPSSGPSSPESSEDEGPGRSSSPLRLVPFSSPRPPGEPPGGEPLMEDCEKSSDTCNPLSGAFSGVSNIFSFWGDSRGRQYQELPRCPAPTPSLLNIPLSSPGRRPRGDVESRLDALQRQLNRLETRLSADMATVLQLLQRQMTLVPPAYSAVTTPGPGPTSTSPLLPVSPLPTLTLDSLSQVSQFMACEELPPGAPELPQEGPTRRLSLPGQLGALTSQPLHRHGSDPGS
Experimental: Briefly, Chinese hamster ovary (CHO) cells stably expressing the hERG channel were dislodged from tissue culture flasks and dispensed into PPC plates. […] During the recording, background leak currents were estimated by a 100 ms step to -80 mV from an initial holding potential of -70 mV and subtracted from the subsequent current measurement. The campaign was conducted in two phases using slight differences in recording protocol. In the first phase, the initial voltage pulse used a 100 ms step to -30 mV from a holding potential of -70 mV, a 2 s conditioning step to +25 mV, and a 2 s test step to -30 mV. During the second phase of the screen, the potential during the conditioning step was raised to +45 mV. In both phases of the campaign, a secondary voltage pulse was applied using the same parameters as the second phase initial pulse. The initial and secondary pulses were applied in the absence of compound, and upon application of 1 μM and 10 μM test concentrations. Small molecule effects on hERG current density were quantified by […].

SMILES	hERG current change (%, negative = inhibition) at 1uM [%]
O=C(NCC1CCCO1)c1ccc2c(=O)n(CC3CCCO3)c(SCC(=O)N3CCCC3)nc2c1 (stereo not drawn)	5.44
O=C1CCCc2oc3c(cc(NS(=O)(=O)c4ccc5c6c(cccc46)C(=O)N5)c4ccccc43)c21	-6.54
Cc1nn2c(NCCOCCO)c3c(nc2c1-c1ccccc1)CCCC3	-75.3
COc1ccc(/C=C(/NC(=O)c2ccccc2)C(=O)N2CCCC2)cc1	6.1
CC1CCN(C(=O)COC(=O)C23CC4CC(CC(O)(C4)C2)C3)CC1	18.8
O=C(c1ccc(OC2CCN(CCc3ccccc3)CC2)cc1)N1CCCC1	-1.63
OCC1(Cc2ccccc2)CCN(Cc2cnn(-c3ccccc3F)c2)CC1	-4.22
CCOC(=O)c1[nH]ncc1CN1CCCC(C(=O)c2cc(Cl)ccc2OC)C1 (stereo not drawn)	-29.9
COC(=O)c1[nH]c2ccccc2c1NC(=O)CN1CCN(C/C=C/c2ccccc2)CC1	-84.4
Cc1cccn2c(=O)c3cc(C#N)c(=O)n(CCCN4CCOCC4)c3nc12	-21.2
COc1ccc(N(CC(=O)NCc2ccc(C)cc2)S(=O)(=O)c2c(C)[nH]c(=O)[nH]c2=O)cc1	16
O=C(CCCC(=O)N1CCN(c2cccc(Cl)c2)CC1)c1ccccc1	1.83
CCOC(=O)c1c(CN(CC)CC)oc2cc(Br)c(O)cc12	-59.5
O=C(Cc1ccc([N+](=O)[O-])cc1)NCc1ccccn1	12.5
CC1CCCC(N2CCN(C(=O)c3ccc([N+](=O)[O-])cc3)CC2)C1.O=C(O)C(=O)O (stereo not drawn)	-67.3
CCN(CC)S(=O)(=O)c1cccc(C(=O)Nc2ccccc2)c1	-0.175
CCOc1ccc(CCNC(=O)c2ccc(=O)[nH]c2)cc1OCC	4.91
CCS(=O)(=O)N1CCN(S(=O)(=O)c2ccc3ccccc3c2)CC1	13
O=C(CSc1ccccc1)Nc1ccc2c(c1)OCCO2	8.08
O=C(c1ccc(-n2cccc2)cc1)N1CCOCC1	7.49
CCCCCn1c(CN2CCN(Cc3ccccc3)CC2)nc2c1c(=O)[nH]c(=O)n2C	-72.5
Cc1cc2oc(=O)cc(CN3CCN(Cc4ccccc4)CC3)c2cc1O	-12.5
COc1ccc(C(=O)CSc2nc(-c3ccccn3)nc(C)c2Cl)cc1	13
CCOCCCN(C)C1CCN(C(=O)c2oc3ccccc3c2NC(=O)Cc2ccc(F)cc2)CC1	-85.2

SMILES	hERG current change (%, negative = inhibition) at 1uM [%]
CCOc1ccccc1NC(=O)C(NCC1(N2CCCCC2)CCCCC1)c1ccccc1.O=C(O)C(=O)O (stereo not drawn)	-57.4
CC(COc1ccccc1)N1CCC(CO)(CCc2ccccc2)CC1 (stereo not drawn)	-84.8
O=C(CN1C(=O)/C(=C\c2ccccc2Cl)Oc2ccccc21)NCc1cccnc1	5.85
O=C(COc1ccc(Cl)cc1)N1CCN(Cc2ccc3c(c2)OCO3)CC1	-6.58
CC(Sc1nc2ccc(Br)cc2[nH]1)C(=O)O (stereo not drawn)	-11.3
O=C(Nc1ccccc1N1CCCCC1)c1ccccc1F	-5.76
O=C(OCc1nnc(-c2ccccc2)o1)c1cn(-c2ccccc2)nc1-c1ccccc1	-1.95
COc1cc(S(=O)(=O)N2CCN(C(=O)c3ccco3)CC2)ccc1Cl	8.83
Cc1ccccc1S(=O)Cc1ccc(C(=O)NCCN2CCOCC2)o1 (stereo not drawn)	25.5
COc1ccccc1CC(=O)NCCCc1ccccc1	11.2
CNC(=O)CC1C(=O)N(c2ccc(Cl)cc2)C(=S)N1CCc1ccc(OC)c(OC)c1 (stereo not drawn)	10.1
O=C(O)CSc1nnc(SCc2cccc3ccccc23)s1	6.81
COc1ccc(NC(=O)c2cccn(CC=C(C)C)c2=O)cc1	11.5
CC(=O)N1CCN(c2ccccc2NC(=O)Cc2ccc(Cl)cc2)CC1	-17.2
CCN(CC(=O)NCc1ccc(Cl)cc1)C(=O)/C=C/c1ccc(C#N)cc1	-52.1
CCn1cc(C(=O)NCCCN2CC(C)CC(C)C2)c(=O)c2cc(S(=O)(=O)N(C)C3CCCCC3)ccc21 (stereo not drawn)	-91.4
COc1cccc(OC)c1C(=O)Nc1ccnn1C	-75.9
O=C(Cc1ccc(NS(=O)(=O)c2cccc(C(F)(F)F)c2)cc1)NCCN1CCOCC1	5.88
CCOC(=O)C1(CCc2ccccc2)CCN(Cc2ccc(OC)cc2)CC1	-86.9
CCOC(=O)C1CCN(CC(O)COCc2ccccc2)CC1.O=C(O)C(=O)O (stereo not drawn)	3.28
O=C(c1cccc(Cl)c1)N1CCC(c2nc3ccccc3[nH]2)CC1	-0.145
C=CCn1c(=O)c(C(=O)Nc2ccc(C)cc2)c(O)c2ccccc21	15.6
COc1ccc(OC)c(C2CC(=O)NC(SC)=C2C#N)c1 (stereo not drawn)	7.92
O=C(O)/C=C\C(=O)O.O=[N+]([O-])c1ccc2nc(N3CCNCC3)ccc2c1	1.34
